The list is not random: actives were taken first. Their share in the collection is about 11%.
Pf growth 96h = P. falciparum growth inhibition at 96 hour, primary screen for plastid delayed-death inhibitors. Potency, µM (top dose mostly 28.7 µM), usual class: inhibitors. hit rate 6.9% among 320,000. AID 504834. P. falciparum luciferase reporter growth, 96 h
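Compounds incubated with erythrocytes infected by luciferase-expressing P. falciparum (2% hematocrit, 0.05% parasitemia final) for 96 hours, 37 C in 5% CO2. Growth inhibition scored as decreased luciferase luminescence.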
Pf growth 48h = P. falciparum growth inhibition at 48 hours (one generation); Potency, µM (doses to about 28.7 µM), most hits filed as inhibitors; P. falciparum luciferase growth in erythrocytes, 48 h; hit rate 5.9% among 310,000
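Firefly luciferase activity from engineered P. falciparum reports growth; inhibitors lower the luminescent signal. Cultures contained 2% hematocrit erythrocytes at 0.1% final parasitemia.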
NS1 function inh = influenza NS1 inhibition | Potency, µM (titrated, usually from 46.1 µM) | hit rate 0.4% among 270,000 | AID 2326; calls by dose curve; also: actives are rising curves; nearly all actives have a fitted effect of over 50% in size
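A cell-based growth assay was used: compounds that relieve NS1-induced slow growth of budding yeast raise OD600. Assay medium was yeast nitrogen base with ammonium sulphate and -URA supplement, pH 6.0, with 2% galactose.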
AMA1 RON2 block = AMA1-RON2 (P. falciparum) interaction inhibition; AlphaScreen AMA1-biotinylated RON2 peptide binding; Potency, µM (highest dose often 58.2 µM), actives largely listed as inhibitors; hit rate 0.2% among 360,000; AID 720542; also: nearly all actives have a fitted effect of over 45% in size
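AMA1 (3D7) with his tag at 25 nM final met compounds first, then biotinylated RON2 peptide at 25 nM; detection used donor plus acceptor beads, 10 µg/mL apiece, read by AlphaScreen after 30 min at room temperature.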
Sm TGR block = blocks Schistosoma mansoni thioredoxin glutathione reductase | Q962Y6 | purified TGR, DTNB reduction, TNB absorbance 405 nm | Potency, µM (top dose mostly 114 µM), usual class: inhibitors | hit rate 3% among 360,000 | AID 485364; also: nearly all actives have a fitted effect of over 60% in size
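TGR 20 nM + NADPH 100 uM (dispensed conc.), cpd preinc 15 min RT; start with NADPH (500 uM addition) then DTNB (15 mM addition). Kinetic TNB absorbance, 405 nm filter. Four-parameter Hill fit across titration.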
A number is an active result; . = inactive; ? = inconclusive; / = not tested or not shown; [ ] = remark or other dose. Unless noted, calls follow the shape of the dose curve; as a rule, active = well fitted curve in the direction sought with a large enough effect; inconclusive = small, poorly fitted or top-dose-only effect, or another doubt; inactive = no such curve, though single readings can be large; an effect the other way counts as inactive or inconclusive.

SMILES	Pf growth 96h	Pf growth 48h	NS1 function inh	AMA1 RON2 block	Sm TGR block
COc1ccc(NC(=O)C[C@H]2C(=O)N(C3CCCCC3)C[C@@H]2C)cc1	/	/	/	.	/
CC(C)n1nnnc1SCC(=O)NCc1ccc2c(c1)OCO2	?	.	.	.	.
CCc1c(C)[nH]n(-c2nc(-c3ccccc3)cs2)c1=O	.	.	/	.	.
CC(C)Oc1ccc(S(=O)(=O)N2CCCCC2)cc1NC(=O)C1=COCCO1	8.3µM	?	/	.	.
COC(=O)C1CCN(c2nc3ccccc3nc2C(C#N)C(=O)OCC(C)C)CC1 (centres undefined)	?	?	.	.	.
COc1cc(/C=C/C(=O)N2CCC=CC2=O)cc(OC)c1OC	?	9.3µM	/	.	.
CC(Oc1ccc(Cl)cc1Cl)C(=O)N(C)c1ccccc1 (centres undefined)	?	.	.	.	/
C/C=C(\C)C(=O)N[C@@H](c1ccccc1)[C@@H](O)C(=O)O[C@H]1C[C@@]2(O)[C@@H](OC(=O)c3ccccc3)C3[C@](C)(C(=O)[C@H](OC(C)=O)C(=C1C)C2(C)C)[C@@H](O)C[C@H]1OC[C@@]31OC(C)=O (some centres undefined)	0.033µM	?	.	.	.
CCN(C(=O)Cn1nc(Cc2cccnc2)c2ccccc2c1=O)c1cc(C)ccc1C	/	/	/	/	.
CC(=O)Nc1ccc(NC(=O)CCCN2C(=O)C(c3ccccc3)Oc3cccnc32)cc1 (centres undefined)	/	/	/	.	/
O=C(c1ccccc1OC(F)F)N1CCN(S(=O)(=O)c2ccc3c(c2)OCCCO3)CC1	.	15µM	/	.	.
CCCCNC(=O)c1cc2c(=O)n3cccc(C)c3nc2n(CCN2CCOCC2)c1=N	?	3.7µM	.	.	.
CN(C)c1ccc(P(=O)(OCc2ccccc2)C(O)c2ccc(Br)cc2)cc1 (centres undefined)	?	?	.	.	.
CC(=O)Nc1ccc(C(=O)NCCCOC(C)C)cc1	.	.	.	.	.
O=C(CCS(=O)(=O)c1ccccc1)Nc1nc2cc3c(cc2s1)OCO3	.	.	.	.	10µM
CCN(CC)c1nc2ccccc2n(Cc2cccc(OC)c2)c1=O	1.47µM	?	.	.	.
N#C/C(=C\c1c(Cl)cccc1Cl)c1nn(-c2ccccc2)c(-n2cccc2)c1C#N	?	?	.	.	.
Cc1cc(C)nc(N(C#N)Cc2ccc(Cl)cc2)n1	13µM	.	.	.	.
COc1ccc(C2C(C(=O)NC(C)C)c3ccccc3C(=O)N2C)cc1OC (centres undefined)	1.04µM	.	.	.	.
O=S(=O)(Oc1ccccc1/C=N/n1cnnc1)c1ccccc1	12µM	.	.	.	/
CCOC(=O)c1sc2ccccc2c1S(=O)(=O)N1CCN(c2cccc(OC)c2)CC1	/	/	/	/	.
C=CCNC(=O)CCc1nnc(C2(c3ccc(Cl)cc3)CCC2)o1	.	?	.	.	/
CCn1c(SCc2cccc(C(F)(F)F)c2)nnc1-c1ccco1	?	?	.	.	28µM
O=C(Nc1cc(S(=O)(=O)N2CCCC2)ccc1Cl)C1=COCCO1	?	/	.	.	.
CCOC(=O)C(NC(=O)c1ccccc1Cl)(Nc1sc2c(c1C(N)=O)CCC2)C(F)(F)F (centres undefined)	4.15µM	?	.	.	39.8µM
SMILES	Pf growth 96h	Pf growth 48h	NS1 function inh	AMA1 RON2 block	Sm TGR block
Cc1cc(N2CCN(c3ccccc3)CC2)n2cc(-c3ccccc3)nc2n1	7.4µM	?	.	.	.
COc1cc(NC(=O)COc2ccc(Cl)cc2)ccc1-c1cc2ccccc2oc1=O	4.1µM	?	?	.	.
COc1cc([C@@H]2c3cc4c(cc3[C@@H](NC3CCN(Cc5ccccc5)CC3)[C@H]3COC(=O)[C@H]23)OCO4)cc(OC)c1O	0.17µM	0.74µM	.	/	.
CCc1ccc(N2CC(c3nc4ccccc4n3Cc3ccccc3C)CC2=O)cc1 (centres undefined)	/	/	/	/	.
CCOC(=O)/C=C/C(=O)OCC(=O)Nc1cccc(Br)c1	.	.	/	.	18µM
Cc1cccc(Oc2ccc(S(=O)(=O)N3CCCCC3)cc2NC(=O)C2=COCCO2)c1	?	13µM	/	.	.
CC(C)n1nnnc1SCC(=O)N1CCN(Cc2ccc3c(c2)OCCO3)CC1	10µM	12µM	/	.	.
Cc1ccc(NC(=O)Nc2nc3ccccc3s2)cc1NC(=O)Nc1nc2ccccc2s1	2.6µM	2.1µM	.	.	.
CCCn1c(=O)c(C(=O)NCCc2ccccc2)c(O)c2ccccc21	15µM	.	.	.	.

Screening data (PubChem BioAssay)
